This is part of a sample that, as a whole, favours compounds with a hit. Of some 83,000 tested, about 20% had one in any assay.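 Plates (96-well) were seeded with cells, treated with compound at one concentration, and incubated for 48 hours before percent growth was determined.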 Active and inactive are the calls of the source. The calls were made as follows: active = growth percent below 10; inactive = the rest.
Tests used:
Test in all cases: NCI-60 one-dose screen, 48 h (100 = growth as untreated, 0 = no growth, -100 = all killed)
Settings in all cases: 10 µM unless noted
NCI-H23 lung = system: NCI-H23 lung
NCI-H226 lung = system: NCI-H226 lung
NCI-H322M lung = system: NCI-H322M lung
HOP-62 NSCLC = system: HOP-62 NSCLC
NCI-H460 lung = system: NCI-H460 lung
HOP-92 NSCLC = system: HOP-92 NSCLC
A549/ATCC NSCLC = system: A549/ATCC NSCLC
786-0 renal = system: 786-0 renal
COLO 205 colon = system: COLO 205 colon
DU-145 prostate = system: DU-145 prostate
K-562 leukemia = system: K-562 leukemia
MALME-3M melanoma = system: MALME-3M melanoma
MDA-MB-231 breast = system: MDA-MB-231 breast
RXF 393 renal = system: RXF 393 renal
SF-268 CNS = system: SF-268 CNS
SF-295 CNS = system: SF-295 CNS
SF-539 CNS = system: SF-539 CNS
M14 melanoma = system: M14 melanoma
UACC-257 melanoma = system: UACC-257 melanoma
NCI-H522 lung = system: NCI-H522 lung

Measured: growth

Nc1c(C(=O)Nc2cccc3ccccc23)sc2nc3c(cc12)CCCC3
active: COLO 205 colon -3.36% | K-562 leukemia 9.59% | SF-539 CNS 8.91% | M14 melanoma 7.77%
inactive: NCI-H23 lung 23.1% | NCI-H226 lung 63.1% | NCI-H322M lung 51.7% | HOP-62 NSCLC 29.9% | NCI-H460 lung 16.4% | HOP-92 NSCLC 44% | A549/ATCC NSCLC 17.8% | 786-0 renal 34.7% | DU-145 prostate 19.3% | MALME-3M melanoma 78% | MDA-MB-231 breast 33.2% | RXF 393 renal 27.4% | SF-268 CNS 50.1% | SF-295 CNS 14.6%

CC1(C)CC[C@]2(C(=O)Nc3ccccn3)CC[C@]3(C)C(=CC[C@@H]4[C@@]5(C)C/C(=C/c6ccncc6)C(=O)C(C)(C)[C@@H]5CC[C@]43C)[C@@H]2C1
inactive: NCI-H23 lung 34.4% | NCI-H226 lung 28.1% | NCI-H322M lung 62.6% | HOP-62 NSCLC 70.9% | HOP-92 NSCLC 43.4% | A549/ATCC NSCLC 26.6% | 786-0 renal 44.2% | DU-145 prostate 33.9% | K-562 leukemia 11% | MDA-MB-231 breast 48.8% | SF-268 CNS 72.5% | SF-295 CNS 30.8% | SF-539 CNS 16.2% | UACC-257 melanoma 48.4% | M14 melanoma 20.6%
active: NCI-H460 lung 6.3% | COLO 205 colon 2.97% | MALME-3M melanoma -2.79% | RXF 393 renal -21.5%

O=C(O)/C(=C/c1ccc(O)cc1)c1ccccc1
inactive: NCI-H23 lung 93.9% | NCI-H226 lung 100% | NCI-H322M lung 100% | HOP-62 NSCLC 88.8% | NCI-H460 lung 108% | HOP-92 NSCLC 83.1% | A549/ATCC NSCLC 93% | 786-0 renal 92.2% | COLO 205 colon 120% | DU-145 prostate 97.9% | K-562 leukemia 104% | MALME-3M melanoma 94.5% | MDA-MB-231 breast 103% | RXF 393 renal 70.6% | SF-268 CNS 95.8% | SF-295 CNS 105% | SF-539 CNS 122% | UACC-257 melanoma 90.3% | M14 melanoma 97.5%

O=C(O[C@@H]1Cc2c(O)cc(O)cc2O[C@@H]1c1cc(O)c(O)c(O)c1)c1cc(O)c2c(c1)OCO2
inactive: NCI-H23 lung 92.6% | NCI-H226 lung 93% | NCI-H322M lung 107% | HOP-62 NSCLC 98.5% | NCI-H460 lung 105% | HOP-92 NSCLC 95.1% | A549/ATCC NSCLC 82.5% | 786-0 renal 94.4% | COLO 205 colon 104% | DU-145 prostate 99.7% | K-562 leukemia 91% | MALME-3M melanoma 108% | MDA-MB-231 breast 101% | RXF 393 renal 111% | SF-268 CNS 97% | SF-295 CNS 103% | SF-539 CNS 108% | UACC-257 melanoma 83% | M14 melanoma 91.9%

N=c1ccc2nc3c(cc(N)c4ccccc43)oc-2c1
active: NCI-H23 lung -80.4% | NCI-H226 lung -61.3% | NCI-H322M lung -34.2% | HOP-62 NSCLC -97.7% | NCI-H460 lung -77.3% | NCI-H522 lung -70.1% | 786-0 renal -90.7% | COLO 205 colon -100% | DU-145 prostate -100% | K-562 leukemia -67.3% | MALME-3M melanoma -91.5% | MDA-MB-231 breast -52.8% | SF-268 CNS -59.2% | SF-295 CNS -69.8% | SF-539 CNS -98.9% | UACC-257 melanoma -91.5% | M14 melanoma -100%
inactive: HOP-92 NSCLC 21.7%

CC/C(=N/NC(N)=O)c1ccccc1
inactive: NCI-H23 lung 98.6% | NCI-H226 lung 97.8% | NCI-H322M lung 102% | HOP-62 NSCLC 107% | NCI-H460 lung 108% | HOP-92 NSCLC 103% | A549/ATCC NSCLC 96.4% | 786-0 renal 98.5% | COLO 205 colon 119% | DU-145 prostate 108% | K-562 leukemia 101% | MALME-3M melanoma 105% | MDA-MB-231 breast 102% | RXF 393 renal 108% | SF-268 CNS 107% | SF-295 CNS 89.8% | SF-539 CNS 95.1% | M14 melanoma 106%

Cc1ccc(-c2nc([P+](c3ccccc3)(c3ccccc3)c3ccccc3)c(N3C[C@H]4C[C@H](C3)c3cccc(=O)n3C4)o2)cc1
inactive: NCI-H23 lung 82.3% | NCI-H226 lung 108% | NCI-H322M lung 94.3% | HOP-62 NSCLC 90.4% | NCI-H460 lung 105% | HOP-92 NSCLC 62.6% | A549/ATCC NSCLC 99.1% | 786-0 renal 97.1% | COLO 205 colon 48.9% | DU-145 prostate 98.3% | K-562 leukemia 47.3% | MALME-3M melanoma 74.5% | MDA-MB-231 breast 90.9% | RXF 393 renal 79.8% | SF-268 CNS 91.1% | SF-295 CNS 96.1% | SF-539 CNS 99.7% | UACC-257 melanoma 37.5% | M14 melanoma 82.3%

C/C(=N\Nc1cc(C)c2ccccc2n1)c1ccccn1
inactive: NCI-H23 lung 14% | HOP-62 NSCLC 15.1% | DU-145 prostate 18.3%
active: NCI-H226 lung -2.65% | NCI-H322M lung -2.12% | NCI-H460 lung -44.7% | HOP-92 NSCLC -13.9% | A549/ATCC NSCLC -0.781% | 786-0 renal -63.9% | COLO 205 colon 3.41% | K-562 leukemia -41.4% | MALME-3M melanoma -77.9% | MDA-MB-231 breast -28.7% | RXF 393 renal -77.4% | SF-268 CNS -6.64% | SF-539 CNS -53.8% | UACC-257 melanoma -62.1% | M14 melanoma -81.4%
